Results taken from PubChem BioAssay (EPA / NIEHS).
Records with an inconclusive call do not appear. Some compounds were tested as several samples or in several runs, with calls that do not always agree. Calls of active or inactive are those of the source. Rule for the calls, unless noted: active = hit-call score of the fitted dose curve at least 0.9, where 1 is the maximum; inactive = score below 0.9.

Test system: not listed separately
Test: IUF_NPC2c_oligodendrocyte_migration_120hr: Leibniz Research Institute for Environmental Medicine (IUF) 120-hour Neural Progenitor Cell Migration Assay for Oligodendrocyte Migration (NPC2c) (AID 2284297);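 note: O4-positive oligodendrocyte migration distance divided by radial glia migration distance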
Settings: not given
Method in brief: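 Human fetal cortex-derived neural progenitor spheres (0.3 mm) were plated on poly-D-lysine/laminin in N2 differentiation medium and exposed to 7 concentrations for 120 h, with half-medium renewal at day 3. Oligodendrocyte migration distance was normalized to radial glia migration, relative to DMSO.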

Compound	outcome
Nc1ccn([C@@H]2O[C@H](CO)[C@@H](O)[C@@H]2O)c(=O)n1	inactive
Cn1cc[nH]c1=S	inactive
CCCC(CCC)C(=O)O	inactive

Test system: not listed separately
Test: IUF_NPC2a_radial_glia_migration_72hr: Leibniz Research Institute for Environmental Medicine (IUF) 72-hour Neural Progenitor Cell Migration Assay for Radial Glia Migration (NPC2a) (AID 2284299)
Settings: not given
Method in brief: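 Primary hNPC spheres, fetal brain GW 16-19, on PDL/laminin; DMEM/F12 3:1 + 1% N2. Compound dosed day 0, 7 conc. + SC, half-medium refresh day 3. 72 h brightfield, migration distance core-to-front (um), 4 directions averaged.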

Compound	outcome	AC50
Nc1ccn([C@@H]2O[C@H](CO)[C@@H](O)[C@@H]2O)c(=O)n1	inactive	–
Cn1cc[nH]c1=S	inactive	–
CCCC(CCC)C(=O)O	–	1330 µM (active)

Test system: not listed separately
Test: IUF_NPC2b_neuronal_migration_120hr: Leibniz Research Institute for Environmental Medicine (IUF) 120-hour Neural Progenitor Cell Migration Assay for Neuron Migration (NPC2b) (AID 2284300)
Settings: not given
Method in brief: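 Primary human fetal cortex neural progenitor spheres (0.3 mm) plated on poly-D-lysine/laminin in N2 differentiation medium, exposed 120 h with half-medium refresh at day 3. TUBB3-stained neuron distance from sphere core, normalized to radial glia migration, versus DMSO.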

Compound	outcome
Nc1ccn([C@@H]2O[C@H](CO)[C@@H](O)[C@@H]2O)c(=O)n1	inactive
Cn1cc[nH]c1=S	inactive
CCCC(CCC)C(=O)O	inactive

Test system: not listed separately
Test: IUF_NPC3_neuronal_differentiation_120hr: Leibniz Research Institute for Environmental Medicine (IUF) 120-hour Neuronal Differentiation Assay (NPC3) (AID 2284301)
Settings: not given
Method in brief: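 Human fetal (GW 16-19) neural progenitor spheres (0.3 mm) plated on poly-D-lysine/laminin in N2 differentiation medium, exposed 120 h at 37C with half-medium renewal day 3; 7 concentrations. TUBB3+ cells as % of Hoechst nuclei, CNN-identified; DMSO baseline.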

Compound	AC50	outcome
Nc1ccn([C@@H]2O[C@H](CO)[C@@H](O)[C@@H]2O)c(=O)n1	0.0137 µM (active)	–
Cn1cc[nH]c1=S	–	inactive
CCCC(CCC)C(=O)O	2200 µM (active)	–

Test system: not listed separately
Test: IUF_NPC4_neurite_length_120hr: Leibniz Research Institute for Environmental Medicine (IUF) 120-hour Neuronal Morphology Assay for Neurite Length (NPC4) (AID 2284302)
Settings: not given
Method in brief: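 Human fetal neural progenitor spheres (0.3 mm) plated on poly-D-lysine/laminin in N2 differentiation medium, exposed from day 0 for 120 h with half-medium refresh at day 3, 37C. Mean neurite length (um) of TUBB3-positive neurons from skeletonized immunostaining images; DMSO ≤0.1%.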

Compound	outcome	AC50
Nc1ccn([C@@H]2O[C@H](CO)[C@@H](O)[C@@H]2O)c(=O)n1	inactive	–
Cn1cc[nH]c1=S	inactive	–
CCCC(CCC)C(=O)O	–	2180 µM (active)

Read-out: CD69, CD69 (gene 969)
Test: BSK_LPS_CD69: BioMAP Diversity Plus: LPS Assay for CD69 Biomarker Activity (AID 2284303)
Settings: primary human HUVEC with PBMC
Method in brief: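 Human umbilical vein endothelial cells co-cultured with PBMC under LPS stimulation, chemical exposure 24 h; cell-surface CD69 measured by ELISA and fitted in the positive direction versus DMSO.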

Compound	outcome	AC50
NCC(F)(F)C(F)(F)C(F)(F)C(F)(F)F	inactive	–
O=C(Cl)C(F)(F)C(F)(F)C(F)(F)C(=O)Cl	inactive	–
C[Si](C)(C)C(F)(F)C(F)(F)C(F)(F)F	inactive	–
OCCC(F)(F)C(F)(F)C(F)(F)C(F)(F)F	inactive	–
FC(F)(F)COC(OCC(F)(F)F)OCC(F)(F)F	inactive	–
FC(F)=C(F)C(F)(F)C(F)(F)C(F)(F)C(F)(F)C(F)(F)C(F)(F)F	inactive	–
FC(F)(F)C(F)(F)C(F)(F)C(F)(F)C(F)(F)C(F)(F)I	inactive	–
O=S(=O)(O)CCC(F)(F)C(F)(F)C(F)(F)C(F)(F)C(F)(F)C(F)(F)F	inactive	9.47 µM (active)
OC(O)(C(F)C(O)(O)C(F)(F)F)C(F)(F)F	inactive	–
FC(F)C(F)(F)COCC1CO1 (configuration not stated)	inactive	–

Test system: not listed separately
Test: IUF_NPC4_neurite_area_120hr: Leibniz Research Institute for Environmental Medicine (IUF) 120-hour Neuronal Morphology Assay for Neurite Area (NPC4) (AID 2284305; active = hit-call score of the fitted dose curve at least 0.9, where 1 is the maximum)
Settings: not given
Method in brief: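 Human fetal neural progenitor spheres (0.3 mm) plated on poly-D-lysine/laminin in N2 differentiation medium, exposed 120 h (7 concentrations, DMSO ≤0.1%, half-medium refresh day 3). Fixed, TUBB3 immunostained; mean neurite area per neuron by Omnisphero skeletonization.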

Compound	outcome
Nc1ccn([C@@H]2O[C@H](CO)[C@@H](O)[C@@H]2O)c(=O)n1	inactive
Cn1cc[nH]c1=S	inactive
CCCC(CCC)C(=O)O	inactive

Test system: not listed separately
Test: IUF_NPC2-5_cytotoxicity_120hr: Cytotoxicity Assessment at 120 hours in the Leibniz Research Institute for Environmental Medicine (IUF) Neural Progenitor Cell Migration and Differentiation Assay (NPC2-5) (AID 2284307; active = hit-call score of the fitted dose curve at least 0.9, where 1 is the maximum;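 for AC50: LDH released into supernatant as membrane damage marker via resorufin fluorescence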)
Settings: not given
Method in brief: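 Human fetal neural progenitor spheres (0.3 mm, GW 16-19 cortex) were plated on poly-D-lysine/laminin in N2 differentiation medium and exposed for 120 h, with half-medium refresh at day 3. LDH release into supernatant was read by resorufin fluorescence.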

Compound	AC50	outcome
Nc1ccn([C@@H]2O[C@H](CO)[C@@H](O)[C@@H]2O)c(=O)n1	0.0802 µM (active)	–
Cn1cc[nH]c1=S	–	inactive
CCCC(CCC)C(=O)O	1400 µM (active)	–

Test system: not listed separately
Test: IUF_NPC2-5_cell_number_120hr: Cell Number Assessment at 120 hours in the Leibniz Research Institute for Environmental Medicine (IUF) Neural Progenitor Cell Migration and Differentiation Assay (NPC2-5) (AID 2284308);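 note: count of Hoechst-stained nuclei in migration zone around plated human neural progenitor spheres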
Settings: not given
Method in brief: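 Primary human fetal neural progenitor spheres (GW 16-19, 0.3 mm) plated on poly-D-lysine/laminin in N2 differentiation medium, exposed from day 0 for 120 h with half-medium refresh at day 3; Hoechst-positive nuclei counted in migration area versus DMSO control.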

Compound	AC50	outcome
Nc1ccn([C@@H]2O[C@H](CO)[C@@H](O)[C@@H]2O)c(=O)n1	0.743 µM (active)	–
Cn1cc[nH]c1=S	–	inactive
CCCC(CCC)C(=O)O	2210 µM (active)	–

Test system: not listed separately
Test: VALA_TUBHUV_Antagonist_CellCount: Viability Assessment in the VALA Sciences human Umbilical Vein Endothelial Tubule Formation (TUBHUV) Antagonism Assay (AID 2284310; active = hit-call score of the fitted dose curve at least 0.9, where 1 is the maximum)
Settings: not given
Method in brief: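 HUVEC co-cultured with HDF (1:3) 3 days in 10 ng/ml VEGF, then 3 days with compounds in VEGF medium. Fixed, nuclear stain and CD31 immunofluorescence, imaged; cell counts fitted versus 0.1% DMSO, loss of signal read as lower viability.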

Compound	outcome
OCCNCCO	inactive
Cn1cc[nH]c1=S	inactive
CCCC(CCC)C(=O)O	inactive

Test system: not listed separately
Test: VALA_TUBIPS_Agonist_TubuleLength: VALA Sciences human iPS-derived Endothelial Tubule Formation (TUBIPS) Agonism Assay (AID 2284311; active = hit-call score of the fitted dose curve at least 0.9, where 1 is the maximum)
Settings: not given
Method in brief: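 Human iPS-derived endothelial cells were exposed to compound for 72 h. Tubule formation was imaged by high-content fluorescence and scored as gain of signal relative to DMSO vehicle (agonist mode).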

Compound	outcome
CCN(CC)C(=S)SSC(=S)N(CC)CC	inactive
Cn1cc[nH]c1=S	inactive
CCCC(CCC)C(=O)O	inactive

Test system: not listed separately
Test: IUF_NPC2-5_viability_120hr: Viability Assessment at 120 hours in the Leibniz Research Institute for Environmental Medicine (IUF) Neural Progenitor Cell Migration and Differentiation Assay (NPC2-5) (AID 2284312)
Settings: not given
Method in brief: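 Human fetal neural progenitor spheres (0.3 mm) plated on poly-D-lysine/laminin in N2 differentiation medium, exposed 120 h with half-medium refresh at day 3. Viability by alamar blue resazurin fluorescence; 7 concentrations, DMSO max 0.1%.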

Compound	outcome	AC50
Nc1ccn([C@@H]2O[C@H](CO)[C@@H](O)[C@@H]2O)c(=O)n1	inactive	–
Cn1cc[nH]c1=S	inactive	–
CCCC(CCC)C(=O)O	–	1030 µM (active)

Test system: not listed separately
Test: VALA_MIGHUV2_WoundArea: VALA Sciences human Umbilical Vein Endothelial Cell Migration (MIGHUV) Assay, Area of Scratch Wound after Recovery (AID 2284316; active = hit-call score of the fitted dose curve at least 0.9, where 1 is the maximum)
Settings: not given
Method in brief: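 HUVEC seeded at 9000 cells/well, scratched after 24 h; test chemical added within 30 min, 6-point concentration response in triplicate (0.1% DMSO vehicle). After 24 h wound recovery, cells fixed and Hoechst-stained nuclei in wound area imaged; Cytochalasin D reference control.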

Compound	outcome
CCN(CC)C(=S)SSC(=S)N(CC)CC	inactive
Cn1cc[nH]c1=S	inactive
CCCCCCCCCC	inactive
